# Results filed as inconclusive are left out. Active and inactive are the calls of the source. Calls follow the shape of the full dose curve.
# Assay: p53 small molecule agonists, cell-based qHTS assay with human liver microsomes (AID 1963577);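 also: p53 response element beta-lactamase reporter cells with liver microsomes plus NADPH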
# Conditions: HCT-116 p53RE-bla with human liver microsomes, ratio, 16 h; series mostly up to 66 µM; activation: at the top concentration
# Text: National Center for Advancing Translational Sciences [NCATS]
# Division of Preclinical Innovation [DPI]
# U.S. Environmental Protection Agency [EPA]
# National Institutes of Environmental Health Sciences [NIEHS]
# National Toxicology Program [NTP]
# U.S. Food and Drug Administration [FDA]
# p53, a tumor suppressor protein, is activated following cellular insult, including DNA damage and other cellular stresses. The activation of p53 regulates cell fate by inducing DNA repair, cell cycle arrest, apoptosis, or cellular senescence. The activation of p53, therefore, is a good indicator of DNA damage and other cellular stresses. […] The activation of the reporter gene under culture conditions can be detected by fluorescence intensity.
# Tox21 Assay Protocol Summary:
# The p53RE-bla cells were dispensed at 4,000cells/3ul/well in 1536-well black-clear bottom plates. After the assay plates were incubated at 37 C, 5% CO2 incubator for 5 hours, 23 nL of compounds dissolved in DMSO, positive controls or DMSO only was transferred to the assay plate. Following compound addition, 3 uL of human liver microsomes (XenoTech, Kansas City, KS) at final concentration of 0.5 mg/mL and 1uL of Beta-Nicotinamide adenine dinucleotide 2-phosphate (NADPH) at final concentration of 0.5 mg/mL were transferred to the assay plate. The plates were incubated at 37 C for 16 hours. 1 uL of LiveBLAzer detection mixture was added to each well and the plates were incubated at room temperature in the dark for 2 h.
# % is scaled to controls: 0 for no effect and ±100 for the full control effect.
SMILES,activation,Potency
Cc1c(N)cccc1C(F)(F)F,1.18% [at 30.3 µM] (inactive),–
Cc1cccc(C)c1NC(=O)CN1CCCCCC1,0.624% [at 30.3 µM] (inactive),–
O=C(c1ccccc1O)c1ccccc1O,0.465% (inactive),–
CC(=O)Nc1ncc([N+](=O)[O-])s1,-2.82% [at 30.3 µM] (inactive),–
CCCCCCCCSCC,0.39% (inactive),–
CC(C)=CCC/C(C)=C/C(=O)O,-1.28% (inactive),–
Oc1ccc(Sc2ccc(O)cc2)cc1,-1.91% (inactive),–
CC1CCC(C(C)(C)S)C(=O)C1 (stereo not given),-2.89% (inactive),–
c1coc(CNc2ncnc3nc[nH]c23)c1,-8.17% (inactive),–
O=[N+]([O-])c1ccc(F)cc1F,0.796% (inactive),–
COC(=O)OC,–,inactive
Cc1cccc(C)c1NC(=O)CC12CCCN1CCC2,-3.87% [at 30.3 µM] (inactive),–
CC(C)=O,0.715% (inactive),–
CCCC(=O)OCC(COC(=O)CCC)OC(=O)CCC,1.84% (inactive),–
FC(F)(F)C(Cl)Br (stereo not given),–,inactive
CC1=CC(=O)c2ccccc2C1=O,–,inactive
CC/C=C\C#N,7.46% (inactive),–
O=C1c2c(O)ccc(Nc3ccc(CCO)cc3)c2C(=O)c2c([N+](=O)[O-])ccc(O)c21,-9.83% (inactive),–
CN(C)C(=O)Oc1ccc[n+](C)c1,-2% [at 30.3 µM] (inactive),–
C=C1[C@H]2CC[C@@H]3[C@H]2C(C)(C)CCC[C@]13C,-1.75% (inactive),–

SMILES,activation,Potency
O=C1OC[C@H](Cc2cccc(O)c2)[C@H]1Cc1cccc(O)c1,0.5% [at 30.3 µM] (inactive),–
CC(=O)Nc1ccc(C)cc1,2% (inactive),–
CC(C)(C)OC=O,0.106% (inactive),–
C/C(=C(\CCO)SS/C(CCO)=C(\C)N(C=O)Cc1cnc(C)nc1N)N(C=O)Cc1cnc(C)nc1N,-0.466% [at 30.3 µM] (inactive),–
CCC(C)C1CCCCC1=O (stereo not given),3.2% (inactive),–
O=C(Nc1ccc([N+](=O)[O-])cc1)Nc1ccc([N+](=O)[O-])cc1 (tested in a mixture with another compound),0.486% [at 30.3 µM] (inactive),–
COc1cc(C(=O)N2CCOCC2)cc(OC)c1OC,0.391% [at 30.3 µM] (inactive),–
Cc1ccc(N(C)C)cc1,–,inactive
COc1ccccc1C=O,0.27% (inactive),–
COc1ccc(NC(C)=O)cc1,-0.345% (inactive),–
C1=C\CC/C=C\CC/C=C\CC/1,-0.317% (inactive),–
Nc1nc(=O)n([C@@H]2O[C@H](CO)[C@@H](O)[C@@H]2F)cc1I,-3.64% [at 30.3 µM] (inactive),–
Cc1oc(C)c(C(=O)Nc2ccccc2)c1C,-2.45% (inactive),–
NC(=O)N[C@@H](CCC(=O)O)C(=O)O,-0.585% [at 30.3 µM] (inactive),–
CC(=O)c1sc(C)nc1C,-1.09% (inactive),–
CCCCc1ccc2cccc(S(=O)(=O)O)c2c1,4.28% (inactive),–
O=C(/N=N/C(=O)OCc1ccccc1)OCc1ccccc1,5.78% (inactive),–
Cc1cccc(Cl)c1,0.251% (inactive),–
CCCCCCCC/C=C\CCCCCCCC(=O)OCCCC,-3.86% [at 13.5 µM] (inactive),–
COCC(O)CO (stereo not given),-0.941% (inactive),–

# — PubChem BioAssay (Tox21)
